The whole screen tested about 5,500 compounds, of which about 2,000 (36%) were called active. Not shown: some 18% with an inconclusive outcome. No stated cut-off is given here; in the data, active means normalized growth mostly below about 0.91 (no sharp cut-off); inconclusive means no clear call, values can overlap the other calls; inactive means mostly above about 0.92. The list shows a part of the results.
Experiment: chemical genetic growth profiling, strain panel (AID 1159580);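 further: tested at 20 µM; growth read once vehicle control cultures reached saturation at 30 °C; 1 = growth at the plate median or of vehicle wells; lower values mean less growth of the strain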
Conditions: S. cerevisiae deletion strains, growth OD

Measured: normalized growth

O=C(O[C@@H]1Cc2c(O)cc(O)cc2O[C@@H]1c1cc(O)c(O)c(O)c1-c1c([C@H]2Oc3cc(O)cc(O)c3C[C@H]2O)cc(O)c(O)c1O)c1cc(O)c(O)c(O)c1
active: locus YAL013W, strain DEP1, active compounds read low 0.0787 | locus YBR229C, strain ROT2, active compounds read low 0.387 | locus YBR231C, strain swc5, active compounds read low 0.873 | locus YCL029C, strain bik1, active compounds read low 0.643 | locus YDL035C, strain GPR1, active compounds read low 0.0755 | locus YDL074C, strain BRE1, active compounds read low 0.204 | locus YDL101C, strain DUN1, active compounds read low 0.113 | locus YDL134C, strain PPH21, active compounds read low 0.09 | locus YDL192W, strain arf1, active compounds read low 0.553 | locus YDR069C, strain doa4, active compounds read low 0.893 | locus YDR101C, strain arx1, active compounds read low 0.772 | locus YDR159W, strain sac3, active compounds read low 1.14 [resistant] | locus YDR162C, strain NBP2, active compounds read low 0.0726 | locus YDR318W, strain mcm21, active compounds read low 0.61 | locus YDR388W, active compounds read low 0.737 | locus YDR502C, strain sam2, active compounds read low 0.362 | locus YER015W, strain faa2, active compounds read low 0.892 | locus YER155C, strain BEM2, active compounds read low 0.523 | locus YER167W, strain BCK2, active compounds read low 0.295 | locus YGL086W, strain mad1, active compounds read low 0.308 | locus YGL248W, strain PDE1, active compounds read low 0.146 | locus YGR078C, strain PAC10, active compounds read low 0.414 | locus YGR135W, strain pre9, active compounds read low 0.429 | locus YGR229C, strain SMI1, active compounds read low 0.0837 | locus YGR252W, strain gcn5, active compounds read low 0.516 | locus YHR027C, strain rpn1, active compounds read low 0.911 | locus YHR030C, strain SLT2, active compounds read low 0.219 | locus YHR079C, strain IRE1 (second series), active compounds read low 0.626 | locus YHR094C, strain hxt1, active compounds read low 0.888 | locus YHR129C, strain ARP1, active compounds read low 0.205 | locus YHR200W, strain rpn10, active compounds read low 0.569 | locus YIL066C, strain RNR3, active compounds read low 0.0703 | locus YIL073C, strain SPO22, active compounds read low 0.15 | locus YIR030C, strain dcg1, active compounds read low 0.863 | locus YJL095W, strain BCK1, active compounds read low 0.107 | locus YJL134W, strain LCB3, active compounds read low 0.432
inactive: locus YAL021C, strain ccr4, active compounds read low 0.962 | locus YAL026C, strain drs2, active compounds read low 0.965 | locus YAL030W, strain snc1, active compounds read low 1.01 | locus YBL061C, strain skt5, active compounds read low 0.997 | locus YBR009C, strain hhf1, active compounds read low 0.979 | locus YBR021W, strain FUR4, active compounds read low 1.03 | locus YBR023C, strain chs3, active compounds read low 0.936 | locus YBR171W, strain sec66, active compounds read low 1.02 | locus YBR279W, strain paf1, active compounds read low 0.978 | locus YCL011C, strain gbp2, active compounds read low 0.988 | locus YCL016C, strain dcc1, active compounds read low 0.988 | locus YCL061C, strain MRC1, active compounds read low 0.993 | locus YCL069W, strain vba3, active compounds read low 1.01 | locus YCR088W, strain abp1, active compounds read low 1.03 | locus YDL005C, strain med2, active compounds read low 1.03 | locus YDL040C, strain nat1, active compounds read low 1 | locus YDL185W, strain tfp1, active compounds read low 0.928 | locus YDR001C, strain nth1, active compounds read low 1.03 | locus YDR137W, strain rgp1, active compounds read low 0.984 | locus YDR195W, strain ref2 1.07 | locus YDR297W, strain sur2, active compounds read low 0.981 | locus YDR334W, strain swr1, active compounds read low 0.985 | locus YDR335W, strain msn5, active compounds read low 0.979 | locus YDR392W, strain spt3, active compounds read low 1.02 | locus YEL003W, strain gim4, active compounds read low 0.968 | locus YEL037C, strain rad23, active compounds read low 1 | locus YEL061C, strain CIN8 (second series), active compounds read low 1.02 | locus YER016W, strain bim1, active compounds read low 1.01 | locus YER110C, active compounds read low 0.992 | locus YER111C, strain swi4, active compounds read low 0.963 | locus YER155C, strain BEM2 (second series), active compounds read low 1.03 | locus YFR010W, strain ubp6, active compounds read low 0.986 | locus YGL078C, strain dbp3, active compounds read low 0.983 | locus YGL167C, strain pmr1, active compounds read low 1 | locus YGL173C, strain kem1, active compounds read low 0.961 | locus YGL227W, strain vid30, active compounds read low 1.04 | locus YGL240W, strain doc1, active compounds read low 1.09 | locus YGL253W, strain hxk2, active compounds read low 1.01 | locus YHR013C, strain ard1, active compounds read low 0.937 | locus YHR142W, strain chs7, active compounds read low 0.969 | locus YIL125W, strain kgd1, active compounds read low 1.02 | locus YJL092W, strain hpr5, active compounds read low 1.03 | locus YJL095W, strain BCK1 (second series), active compounds read low 0.991 | locus YJL115W, strain asf1, active compounds read low 1.03 | locus YJL129C, strain trk1, active compounds read low 1.06 | locus YJL154C, strain vps35, active compounds read low 1.02 | locus YJL164C, strain tpk1, active compounds read low 0.941 | locus YJL166W, strain qcr8, active compounds read low 0.984 | locus YJL168C, strain set2, active compounds read low 0.934
